Screening data: PubChem, several laboratories
A selection: hits, their analogues and other compounds. The true share with any hit is near 27%.
CYP2C19 inhib: blockers of cytochrome P450 2C19 activity – biochemical, luminescence, ADME assay, primary screen | CYP2C19 Supersomes, luciferin-H EGE luminescence, 30 min | P33261 | actives 21% (n = 96,000) | inhibition, % at 5 µM;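 active = CYP2C19 inhibition above a set limit at 5 µM in the primary screen, cut at about 50% in these data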;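 note: plate controls were negative control wells for no effect and 2.5 mM tranylcypromine positive control for full effect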
Target sequence (P33261 whole entry, looked up): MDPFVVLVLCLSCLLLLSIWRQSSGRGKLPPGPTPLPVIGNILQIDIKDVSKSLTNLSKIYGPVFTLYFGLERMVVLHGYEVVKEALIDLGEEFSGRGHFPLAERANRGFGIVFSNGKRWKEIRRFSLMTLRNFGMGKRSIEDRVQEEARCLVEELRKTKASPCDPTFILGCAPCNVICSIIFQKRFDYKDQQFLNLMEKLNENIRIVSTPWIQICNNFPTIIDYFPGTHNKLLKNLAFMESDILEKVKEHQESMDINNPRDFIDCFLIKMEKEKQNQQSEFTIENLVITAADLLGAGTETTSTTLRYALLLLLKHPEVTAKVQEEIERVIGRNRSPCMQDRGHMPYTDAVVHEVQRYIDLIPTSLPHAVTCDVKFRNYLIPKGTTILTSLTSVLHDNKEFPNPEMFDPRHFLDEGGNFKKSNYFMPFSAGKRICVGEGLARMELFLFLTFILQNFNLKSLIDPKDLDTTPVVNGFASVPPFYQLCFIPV
Cav32 inh: Cav3.2 calcium influx blockers – cell-based, Fluo-4 calcium fluorescence, FDSS, MLSMR library, primary screen | B-score at 10 µM | Cav3.2-expressing cells; stronger effect = lower value | Voltage-dependent T-type calcium channel subunit alpha-1H (Homo sapiens), O95180 | actives 4% (n = 100,000);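 active = single-dose well whose peak fluorescence ratio is a statistical outlier from its plate by either plate-standardised score or position-corrected B-score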
CYP2C9 act: human CYP2C9 activators, primary screen, biochemical, luminescence. Cytochrome P450 2C9 (Homo sapiens), P11712. recombinant CYP2C9, luciferin-H conversion; stronger effect = higher value; factor 1 = untreated enzyme, 0 = blocked. activation factor at 5 µM. actives 1.4% (n = 96,000);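 active = activation factor of 2 or more for CYP2C9 at a 5 µM dose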;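 note: 0 = sulfaphenazole-blocked wells and 1 = vehicle-only wells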
CYP2C9 inhib: blockers of cytochrome P450 2C9 activity – biochemical, luminescence, ADME assay, primary screen | CYP2C9 Supersomes, luciferin-H conversion | inhibition, % at 5 µM | AID 777, 2007 | actives 20% (n = 96,000);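 active = blocking of liver enzyme CYP2C9 beyond about 50% at 5 µM, limit read from the data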
CYP2C19 act: human CYP2C19 activators, primary screen, biochemical, luminescence | recombinant CYP2C19, luciferin-H EGE luminescence; stronger effect = higher value; 0 = fully inhibited enzyme, 1 = untreated enzyme | activation factor at 5 µM | 96,000 tested, under 10 active;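 active = activation factor of at least 2 at 5 µM in the primary screen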;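 note: 0 = wells with 2.5 mM tranylcypromine and 1 = vehicle-only wells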
Numbers without * were called inactive.

Results for CCOC(=O)C1CCCCN1Cc1cccc(C(F)(F)F)c1 (stereo not given) ?
CYP2C19 inhib: 17; Cav32 inh: 0.0022; CYP2C9 act: 0.8; CYP2C9 inhib: 18; CYP2C19 act: 0.8

How did O=C(N(Cc1ccccc1)c1ccccn1)C12CC3CC(CC(C3)C1)C2 do in these assays?
CYP2C19 inhib: 12; Cav32 inh: -3.6*; CYP2C9 act: 1; CYP2C9 inhib: -1; CYP2C19 act: 0.9

Results for CCN(CC)S(=O)(=O)c1ccc(F)c(C(=O)NCCC(C)C)c1 ?
Cav32 inh: 0.22

What do the screens show for `CCOC(=O)c1c(NC(=O)CSc2c[nH]c3ccccc23)sc2c1CCCC2`?
Cav32 inh: -0.94

How did Cn1c(=O)c(NCCO)c2c3c(cccc31)C(=O)c1ccccc1-2 do in these assays?
CYP2C19 inhib: 20; Cav32 inh: -9*; CYP2C9 act: 0.5; CYP2C9 inhib: 45; CYP2C19 act: 0.8

Results for Cc1cc(C(=O)N2CCN(c3cccc(Cl)c3)CC2)c(C)o1 ?
CYP2C19 inhib: 42; Cav32 inh: -1.8; CYP2C9 act: 0.4; CYP2C9 inhib: 60*; CYP2C19 act: 0.6

What do the screens show for `Cc1ccc(N2C(=O)c3ccc(C(=O)N4CCN(c5ccccc5F)CC4)cc3C2=O)cc1`?
CYP2C19 inhib: 9; Cav32 inh: -0.79; CYP2C9 act: 0.9; CYP2C9 inhib: 6; CYP2C19 act: 0.9

What do the screens show for `CC1CCCCC1NC(=O)CSc1nnnn1-c1ccccc1` (stereo not given)?
CYP2C19 inhib: 89*; Cav32 inh: -0.41; CYP2C9 act: 0.9; CYP2C9 inhib: 6; CYP2C19 act: 0.1

How did O=C(N/N=C/c1c(Cl)cccc1Cl)c1ccc(F)cc1 do in these assays?
CYP2C19 inhib: 28; Cav32 inh: 0.17; CYP2C9 act: 1.1; CYP2C9 inhib: -10; CYP2C19 act: 0.7

How did COc1ccc(CNC(=O)C2COc3ccccc3O2)cc1 (stereo not given) do in these assays?
Cav32 inh: 0.32

What do the screens show for `COc1ccc(N(C(=O)Cn2nnc(-c3ccc(Cl)cc3)n2)C(C(=O)NCC2CCCO2)c2ccc(C)cc2)cc1` (stereo not given)?
CYP2C19 inhib: -12; Cav32 inh: 0.024; CYP2C9 act: 0.9; CYP2C9 inhib: 7; CYP2C19 act: 1.1

What do the screens show for `Cc1cccc(N2CCN(CC(=O)Nc3nccs3)CC2)c1C`?
CYP2C19 inhib: 82*; Cav32 inh: -6.3*; CYP2C9 act: 0.4; CYP2C9 inhib: 62*; CYP2C19 act: 0.2

Results for CC12CN3CC(C)(CN(C1)C3c1ccc(Br)cc1)C2=O (stereo not given) ?
CYP2C19 inhib: 32; Cav32 inh: 1; CYP2C9 act: 1; CYP2C9 inhib: 4; CYP2C19 act: 0.7

How did Cc1oc(/N=C/c2ccccc2O)c(C#N)c1C do in these assays?
CYP2C19 inhib: 2; Cav32 inh: 0.97; CYP2C9 act: 1; CYP2C9 inhib: -3; CYP2C19 act: 1

What do the screens show for `CCCN1CNC(=S)N(c2cc(C)ccc2C)C1`?
Cav32 inh: 0.39

How did CC1(C)CC(=O)C2=C(C1)OC(N)=C(C#N)C2c1ccsc1 (stereo not given) do in these assays?
CYP2C19 inhib: 63*; Cav32 inh: 1.8; CYP2C9 act: 0.7; CYP2C9 inhib: 32; CYP2C19 act: 0.4

What do the screens show for `CCn1cc(C(=O)NCc2ccccn2)c(=O)c2cc(S(=O)(=O)N3CCCCC3)ccc21`?
CYP2C19 inhib: 10; CYP2C9 act: 0.5; CYP2C9 inhib: 48; CYP2C19 act: 0.9

Results for Cc1noc2ncnc(Sc3ccc(Cl)cc3)c12 ?
CYP2C19 inhib: 79*; Cav32 inh: -0.037; CYP2C9 act: 0.9; CYP2C9 inhib: 10; CYP2C19 act: 0.2

Results for CCOc1ccc(-c2nc(-c3ccccc3)no2)cc1OCC ?
CYP2C19 inhib: 11; CYP2C9 act: 0.9; CYP2C9 inhib: 12; CYP2C19 act: 0.9

How did CC(C)c1nnc(NC(=O)c2cnccn2)s1 do in these assays?
CYP2C19 inhib: -7; Cav32 inh: 0.78; CYP2C9 act: 0.9; CYP2C9 inhib: 13; CYP2C19 act: 1.1

What do the screens show for `CCCn1c(NCc2cc(OC)ccc2OC)nc2ccccc21`?
CYP2C19 inhib: 68*; Cav32 inh: -4.8*; CYP2C9 act: 0.7; CYP2C9 inhib: 28; CYP2C19 act: 0.3

Results for Cc1cccc(NC(=O)CN(C)S(=O)(=O)c2cnc[nH]2)c1 ?
CYP2C19 inhib: 90*; Cav32 inh: 0.16; CYP2C9 act: 0.1; CYP2C9 inhib: 93*; CYP2C19 act: 0.1

What do the screens show for `CCCC(=O)N(CCc1ccc(OC)cc1)Cc1nc2ccccc2c(=O)[nH]1`?
CYP2C19 inhib: 31; Cav32 inh: -0.086; CYP2C9 act: 0.8; CYP2C9 inhib: 20; CYP2C19 act: 0.7

Results for CCCNC(=O)c1cc2c(C(F)(F)F)nn(C)c2s1 ?
CYP2C19 inhib: 6; Cav32 inh: 0.63; CYP2C9 act: 1; CYP2C9 inhib: 0; CYP2C19 act: 0.9

What do the screens show for `COc1ccc2oc(C(F)(F)C(F)(F)F)cc(=O)c2c1`?
CYP2C19 inhib: 2; Cav32 inh: 0.021; CYP2C9 act: 0.9; CYP2C9 inhib: 7; CYP2C19 act: 1

Results for CCOc1ccc(NC(=O)c2ccccc2OC)cc1 ?
CYP2C19 inhib: 3; CYP2C9 act: 3.3*; CYP2C9 inhib: -227; CYP2C19 act: 1

How did O=C1c2ccccc2NC(c2ccccc2)N1/N=C/c1ccccc1 (stereo not given) do in these assays?
CYP2C19 inhib: 34; Cav32 inh: -1.9; CYP2C9 act: 0.1; CYP2C9 inhib: 87*; CYP2C19 act: 0.7

How did COc1ccc(N=Nc2nc3ccc(Br)cc3n2C)cc1 do in these assays?
CYP2C19 inhib: 14; CYP2C9 act: 1.1; CYP2C9 inhib: -15; CYP2C19 act: 0.9

What do the screens show for `O=C(CN1CCC(C(=O)c2ccc(F)cc2)CC1)Nc1ccccc1`?
CYP2C19 inhib: 37; Cav32 inh: -1.3; CYP2C9 act: 0.4; CYP2C9 inhib: 57*; CYP2C19 act: 0.6

What do the screens show for `COc1ccccc1C(=O)NCc1ccc2c(c1)OCO2`?
CYP2C19 inhib: 95*; Cav32 inh: 0.95; CYP2C9 act: 0.5; CYP2C9 inhib: 52*; CYP2C19 act: 0

How did O=C(CCN1C(=O)C2CC=C(Cl)CC2C1=O)Nc1ccccc1O (stereo not given) do in these assays?
CYP2C19 inhib: 59*; Cav32 inh: 0.16; CYP2C9 act: 0.6; CYP2C9 inhib: 42; CYP2C19 act: 0.4
